PubChem BioAssay (NCATS)
Inconclusive results are not listed. A call without a number means that no potency is given here. Calls of active or inactive are those of the source. Calls come from the whole dose curve; as a rule, active = well fitted inhibition curve with a large enough effect; inconclusive = small, poorly fitted or top-dose-only effect; inactive = flat fitted curve, though single readings scatter.

tested on: ATS189; assay: qHTS profiling for inhibitors of Plasmodium falciparum proliferation (AID 504749); note: nearly all actives have a fitted effect of over 60% in size; conditions: P. falciparum in erythrocytes, SYBR Green DNA, 72 h; series mostly up to 28.7 µM
Procedure, shortened: (§1)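 P. falciparum-infected erythrocytes (0.3% parasitemia, 2.5% hematocrit final) were exposed to compounds for 72 h at 37 C in 5% CO2, then lysed with SYBR Green buffer overnight at room temperature; parasite DNA fluorescence was normalized to artemisinin and DMSO controls.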
Potency is the fitted concentration of half-maximal effect.

| SMILES | Potency |
| --- | --- |
| CN1CC(=O)N2C(Cc3c([nH]c4ccccc34)[C@H]2c2ccc3c(c2)OCO3)C1=O (some centres undefined) | inactive |
| O=C1C(CCC(O)c2ccc(F)cc2)C(c2ccc(O)cc2)N1c1ccc(F)cc1 (centres undefined) | inactive |
| COc1ccnc(CS(=O)c2nc3ccc(OC(F)F)cc3[nH]2)c1OC (centres undefined) | inactive |
| CC(C)CN(C[C@@H](O)[C@H](Cc1ccccc1)NC(=O)O[C@H]1CO[C@H]2OCC[C@H]21)S(=O)(=O)c1ccc(N)cc1 | inactive |
| COc1c(C)c2c(c(O)c1CC=C(C)CCC(=O)OCCN1CCOCC1)C(=O)OC2 | 7.94 µM (active) |

tested on: ATS95; assay: as above; conditions: P. falciparum in erythrocytes, SYBR Green DNA, 72 h; series mostly up to 28.7 µM
Procedure, shortened: as §1

| SMILES | Potency |
| --- | --- |
| CN1CC(=O)N2C(Cc3c([nH]c4ccccc34)[C@H]2c2ccc3c(c2)OCO3)C1=O (some centres undefined) | inactive |
| O=C1C(CCC(O)c2ccc(F)cc2)C(c2ccc(O)cc2)N1c1ccc(F)cc1 (centres undefined) | inactive |
| COc1ccnc(CS(=O)c2nc3ccc(OC(F)F)cc3[nH]2)c1OC (centres undefined) | inactive |
| CC(C)CN(C[C@@H](O)[C@H](Cc1ccccc1)NC(=O)O[C@H]1CO[C@H]2OCC[C@H]21)S(=O)(=O)c1ccc(N)cc1 | inactive |
| COc1c(C)c2c(c(O)c1CC=C(C)CCC(=O)OCCN1CCOCC1)C(=O)OC2 | 7.94 µM (active) |

tested on: C2A; assay: as above; conditions: P. falciparum in erythrocytes, SYBR Green DNA, 72 h; series mostly up to 28.7 µM
Procedure, shortened: as §1

| SMILES | Potency |
| --- | --- |
| CN1CC(=O)N2C(Cc3c([nH]c4ccccc34)[C@H]2c2ccc3c(c2)OCO3)C1=O (some centres undefined) | inactive |
| O=C1C(CCC(O)c2ccc(F)cc2)C(c2ccc(O)cc2)N1c1ccc(F)cc1 (centres undefined) | inactive |
| COc1ccnc(CS(=O)c2nc3ccc(OC(F)F)cc3[nH]2)c1OC (centres undefined) | inactive |
| CC(C)CN(C[C@@H](O)[C@H](Cc1ccccc1)NC(=O)O[C@H]1CO[C@H]2OCC[C@H]21)S(=O)(=O)c1ccc(N)cc1 | inactive |
| COc1c(C)c2c(c(O)c1CC=C(C)CCC(=O)OCCN1CCOCC1)C(=O)OC2 | 11.2 µM (active) |

tested on: CP185; assay: as above; conditions: P. falciparum in erythrocytes, SYBR Green DNA, 72 h; series mostly up to 28.7 µM
Procedure, shortened: as §1

| SMILES | outcome |
| --- | --- |
| CN1CC(=O)N2C(Cc3c([nH]c4ccccc34)[C@H]2c2ccc3c(c2)OCO3)C1=O (some centres undefined) | inactive |
| O=C1C(CCC(O)c2ccc(F)cc2)C(c2ccc(O)cc2)N1c1ccc(F)cc1 (centres undefined) | inactive |
| COc1ccnc(CS(=O)c2nc3ccc(OC(F)F)cc3[nH]2)c1OC (centres undefined) | inactive |
| CC(C)CN(C[C@@H](O)[C@H](Cc1ccccc1)NC(=O)O[C@H]1CO[C@H]2OCC[C@H]21)S(=O)(=O)c1ccc(N)cc1 | inactive |

tested on: CP191; assay: as above; conditions: P. falciparum in erythrocytes, SYBR Green DNA, 72 h; series mostly up to 28.7 µM
Procedure, shortened: as §1

| SMILES | outcome |
| --- | --- |
| CN1CC(=O)N2C(Cc3c([nH]c4ccccc34)[C@H]2c2ccc3c(c2)OCO3)C1=O (some centres undefined) | inactive |
| O=C1C(CCC(O)c2ccc(F)cc2)C(c2ccc(O)cc2)N1c1ccc(F)cc1 (centres undefined) | inactive |
| COc1ccnc(CS(=O)c2nc3ccc(OC(F)F)cc3[nH]2)c1OC (centres undefined) | inactive |
| CC(C)CN(C[C@@H](O)[C@H](Cc1ccccc1)NC(=O)O[C@H]1CO[C@H]2OCC[C@H]21)S(=O)(=O)c1ccc(N)cc1 | inactive |

tested on: CP192; assay: as above; conditions: P. falciparum in erythrocytes, SYBR Green DNA, 72 h; series mostly up to 28.7 µM
Procedure, shortened: as §1

| SMILES | Potency |
| --- | --- |
| CN1CC(=O)N2C(Cc3c([nH]c4ccccc34)[C@H]2c2ccc3c(c2)OCO3)C1=O (some centres undefined) | inactive |
| Fc1ccc(C(c2ccc(F)cc2)N2CCN(CC=Cc3ccccc3)CC2)cc1 | inactive |
| O=C1C(CCC(O)c2ccc(F)cc2)C(c2ccc(O)cc2)N1c1ccc(F)cc1 (centres undefined) | inactive |
| COc1ccnc(CS(=O)c2nc3ccc(OC(F)F)cc3[nH]2)c1OC (centres undefined) | inactive |
| CC(C)CN(C[C@@H](O)[C@H](Cc1ccccc1)NC(=O)O[C@H]1CO[C@H]2OCC[C@H]21)S(=O)(=O)c1ccc(N)cc1 | inactive |
| COc1c(C)c2c(c(O)c1CC=C(C)CCC(=O)OCCN1CCOCC1)C(=O)OC2 | 8.49 µM (active) |

tested on: CP194; assay: as above; conditions: P. falciparum in erythrocytes, SYBR Green DNA, 72 h; series mostly up to 28.7 µM
Procedure, shortened: as §1

| SMILES | Potency |
| --- | --- |
| CN1CC(=O)N2C(Cc3c([nH]c4ccccc34)[C@H]2c2ccc3c(c2)OCO3)C1=O (some centres undefined) | inactive |
| O=C1C(CCC(O)c2ccc(F)cc2)C(c2ccc(O)cc2)N1c1ccc(F)cc1 (centres undefined) | inactive |
| COc1ccnc(CS(=O)c2nc3ccc(OC(F)F)cc3[nH]2)c1OC (centres undefined) | inactive |
| CC(C)CN(C[C@@H](O)[C@H](Cc1ccccc1)NC(=O)O[C@H]1CO[C@H]2OCC[C@H]21)S(=O)(=O)c1ccc(N)cc1 | inactive |
| COc1c(C)c2c(c(O)c1CC=C(C)CCC(=O)OCCN1CCOCC1)C(=O)OC2 | 6.75 µM (active) |

tested on: CP201; assay: as above; conditions: P. falciparum in erythrocytes, SYBR Green DNA, 72 h; series mostly up to 28.7 µM
Procedure, shortened: as §1

| SMILES | Potency |
| --- | --- |
| CN1CC(=O)N2C(Cc3c([nH]c4ccccc34)[C@H]2c2ccc3c(c2)OCO3)C1=O (some centres undefined) | inactive |
| O=C1C(CCC(O)c2ccc(F)cc2)C(c2ccc(O)cc2)N1c1ccc(F)cc1 (centres undefined) | inactive |
| COc1ccnc(CS(=O)c2nc3ccc(OC(F)F)cc3[nH]2)c1OC (centres undefined) | inactive |
| CC(C)CN(C[C@@H](O)[C@H](Cc1ccccc1)NC(=O)O[C@H]1CO[C@H]2OCC[C@H]21)S(=O)(=O)c1ccc(N)cc1 | inactive |
| COc1c(C)c2c(c(O)c1CC=C(C)CCC(=O)OCCN1CCOCC1)C(=O)OC2 | 13.5 µM (active) |

tested on: CP211; assay: as above; conditions: P. falciparum in erythrocytes, SYBR Green DNA, 72 h; series mostly up to 28.7 µM
Procedure, shortened: as §1

| SMILES | Potency |
| --- | --- |
| CN1CC(=O)N2C(Cc3c([nH]c4ccccc34)[C@H]2c2ccc3c(c2)OCO3)C1=O (some centres undefined) | inactive |
| O=C1C(CCC(O)c2ccc(F)cc2)C(c2ccc(O)cc2)N1c1ccc(F)cc1 (centres undefined) | inactive |
| COc1ccnc(CS(=O)c2nc3ccc(OC(F)F)cc3[nH]2)c1OC (centres undefined) | inactive |
| CC(C)CN(C[C@@H](O)[C@H](Cc1ccccc1)NC(=O)O[C@H]1CO[C@H]2OCC[C@H]21)S(=O)(=O)c1ccc(N)cc1 | inactive |
| COc1c(C)c2c(c(O)c1CC=C(C)CCC(=O)OCCN1CCOCC1)C(=O)OC2 | 6.01 µM (active) |
